Data published in the supplement of paper PMC12340641.

Key:
[1] = target: IKZF1 (dCK*-IKZF1 fusion in HEK293FT) (UniProt Q13422); test: inhibition of IKZF1 HTRF signal (DMSO = 0%, pomalidomide 10 uM = 100%); higher = lower IKZF1 protein level; settings: compound concentration: 5 uM, overnight (~20 h)
Outline: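 HEK293FT cells stably expressing a dCK*-IKZF1 fusion (2000/well, 384-well) were treated overnight at 37 °C with 5 μM compound in single wells. They were then lysed 30 min at room temperature, and lysate was incubated overnight with a commercial HTRF total-IKZF1 antibody kit. The time-resolved FRET ratio (665/620 nm) was background-subtracted. Percent inhibition of IKZF1 signal was normalised per plate to vehicle (0%) and a reference degrader (100%).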

HEK293FT dCK*-only = test: relative growth in counter assay (no AraC = 100%, AraC + DMSO = 0%); higher = more growth rescue independent of IKZF1; settings: compound concentration: 5 uM; AraC concentration: 0.3 uM; overnight pretreatment + 4 days AraC
Outline: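 In 384-well plates, 300 HEK293FT cells per well expressing an engineered kinase construct alone got 5 μM compound 2 h after seeding. After overnight at 37 °C, 0.3 μM nucleoside suicide substrate plus medium was applied for 4 days. Counting of Hoechst 33342-stained nuclei by imaging on day 5 was normalised per plate, with 100% for no-substrate wells and 0% for substrate plus vehicle.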

HEK293FT dCK*-IKZF1 = test: relative growth recovery (pomalidomide 10 uM = 100%, DMSO = 0%); higher = more growth rescue (IKZF1 fusion degradation); settings: compound concentration: 5 uM; AraC concentration: 0.3 uM; overnight pretreatment + 4 days AraC
Outline: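 HEK293FT cells stably expressing an engineered deoxycytidine kinase–IKZF1 fusion were seeded at 300 per well in 384-well plates and given 5 μM compound 2 h later. After overnight incubation at 37 °C, a nucleoside suicide substrate at 0.3 μM was added with medium for 4 days, and on day 5 Hoechst 33342-stained nuclei were counted by whole-well imaging. Growth recovery was normalised per plate between a reference degrader and vehicle, set to 100% and 0% respectively, and the values are means of duplicates run on different days.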

Sequence of IKZF1 (dCK*-IKZF1 fusion in HEK293FT) (Q13422 whole entry, looked up, the tested form may be a part): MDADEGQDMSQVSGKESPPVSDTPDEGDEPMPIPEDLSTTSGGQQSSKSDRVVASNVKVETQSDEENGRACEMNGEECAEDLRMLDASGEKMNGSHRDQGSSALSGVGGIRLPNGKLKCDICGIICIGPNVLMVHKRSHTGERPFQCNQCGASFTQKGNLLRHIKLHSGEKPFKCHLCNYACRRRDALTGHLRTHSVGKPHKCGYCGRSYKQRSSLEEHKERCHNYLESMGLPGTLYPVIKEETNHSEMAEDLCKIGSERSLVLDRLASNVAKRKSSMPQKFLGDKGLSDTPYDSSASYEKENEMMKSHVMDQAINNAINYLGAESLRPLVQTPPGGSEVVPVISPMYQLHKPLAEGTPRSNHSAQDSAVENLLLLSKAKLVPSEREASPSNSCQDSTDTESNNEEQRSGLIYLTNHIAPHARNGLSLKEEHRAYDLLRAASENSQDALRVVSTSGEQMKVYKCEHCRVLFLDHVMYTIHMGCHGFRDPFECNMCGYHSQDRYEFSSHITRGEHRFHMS

SMILES	inhibition of IKZF1 HTRF signal [1]	relative growth in counter assay (HEK293FT dCK*-only)	relative growth recovery (HEK293FT dCK*-IKZF1)
CC(C)C[C@H](NC(=O)[C@@H](O)[C@H](N)Cc1ccccc1)C(=O)NCCOCCOCCOCC(=O)O[C@H]1CC[C@H]2[C@@H]3CC[C@H]4CC(=O)CC[C@]4(C)[C@H]3CC[C@]12C.O=C(O)C(F)(F)F [PROTAC AR Degrader-4 (TFA)]	16.9%	12.3%	8.26%
C[C@H]1CCC/C=C/C2C[C@H](O)C[C@H]2[C@H](O)/C=C/C(=O)O1 (some centres undefined) [brefeldin-a]	2.49%	-32.6%	-10%
C=C(C)CN1CC[C@]23c4c5ccc(O)c4O[C@H]2c2[nH]c4ccccc4c2C[C@@]3(O)C1C5	-30.3%	-7.54%	-3.3%
CCO[C@H]1O[C@@H]2O[C@@]3(C)CC[C@H]4[C@H](C)CC[C@@H]([C@H]1C)[C@@]24OO3 [Artemotil]	21.4%	-27.3%	-5.64%
CO[C@H]1[C@H](O)[C@H](O[C@H]2CC[C@@]3(C=O)[C@H](CC[C@@H]4[C@@H]3CC[C@]3(C)[C@@H](C5=CC(=O)OC5)CC[C@]43O)C2)O[C@@H](C)[C@@H]1O [Peruvoside]	94.1%	-34.2%	-12.7%
COC[C@H]1OC(=O)c2coc3c2[C@@]1(C)C1=C(C3=O)[C@@H]2CCC(=O)[C@@]2(C)C[C@H]1OC(C)=O [Wortmannin]	1.66%	0.96%	1.92%
C[C@]12CCC3C(CC[C@]4(O)C[C@@H](O)CC[C@]34C=O)[C@@]1(O)CCC2C1=CC(=O)OC1 (some centres undefined) [Strophantidin]	74.7%	-32.9%	-11.4%
CC[C@H]1C2CC3[C@@H]4N(C)c5ccccc5[C@]45C[C@@H](C2C5O)N3[C@@H]1O (some centres undefined)	-0.05%	5.04%	1.42%
Clc1ccc(N2CCN(Cc3c[nH]c4ncccc34)CC2)cc1	-41.5%	6.88%	2.15%
C[C@@]1(CO)[C@H](O)CC[C@@]2(C)[C@H]1CC[C@H]1C[C@@H]3C[C@@]12CC[C@]3(O)CO [Aphidicolin]	-14.2%	-34.1%	-12.3%
CN(C)C(=S)SSC(=S)N(C)C	-13.8%	-35.1%	-12.7%
O=[N+]([O-])c1ccc(Cl)c([N+](=O)[O-])c1 [2,4-dinitrochlorobenzene]	7.2%	-34.1%	-12.8%
C[C@]12CC[C@H](O)C[C@H]1CC[C@@H]1[C@@H]2C[C@@H](O)[C@]2(C)[C@@H](C3=CC(=O)OC3)CC[C@]12O [Digoxigenin]	22.7%	-33.8%	-10.9%
ClC(C=C3)=C(Cl)C=[C@@]3[C@H]2C1=CC=CC=C1[C@H](NC)C2 [indatraline]	28.4%	0.14%	-3.33%
OC1=[C@]([C@]2=C(O)C(C(C=O)=C(O)C(O)=C3C(C)C)=C3C=C2C)C(C)=CC4=C1C(C=O)=C(O)C(O)=C4C(C)C [gossypol]	-16.2%	-34.8%	-11.7%
O=c1c2ccccc2[se]n1-c1ccccc1	-37.8%	-8.59%	-0.075%
C[C@H]1O[C@@H](O[C@H]2[C@@H](O)C[C@H](O[C@H]3[C@@H](O)C[C@H](O[C@H]4CC[C@@]5(C)[C@H](CC[C@@H]6[C@@H]5C[C@@H](O)[C@]5(C)C(c7coc(O)c7)CC[C@]65O)C4)O[C@@H]3C)O[C@@H]2C)C[C@H](O)[C@@H]1O (some centres undefined) [Digoxin]	84.1%	-34.1%	-12.6%
C=C1[C@@H](C)[C@H]2[C@H](Cc3ccccc3)NC(=O)[C@]23OC(=O)/C=C/[C@H](O)CCC[C@@H](C)C/C=C/[C@H]3[C@@H]1O [Cytochalasin B]	32.2%	-30.2%	-8.39%
CC(C)[C@]12O[C@H]1[C@@H]1O[C@]13[C@]1(O[C@H]1C[C@H]1C4=C(CC[C@@]13C)C(=O)OC4)[C@@H]2O [Triptolide]	29.6%	-34%	-12.8%
c1ccc2c(c1)sc1ccccc12	-33.1%	-4.73%	1.72%
c1ccc2c(c1)Sc1ccccc1N2CC1CN2CCC1CC2 (centres undefined) [levomequitazine]	10.6%	-5.25%	0.35%
CC[C@@]1(O)C(=O)OCc2c1cc1n(c2=O)Cc2cc3ccccc3nc2-1 [camptothecin]	-10.9%	-34.5%	-12.9%
CC[C@@H](C(=O)O)C1CC[C@H](C)C([C@@H](C)[C@H](O)[C@H](C)C(=O)[C@H](CC)C2O[C@]3(C=C[C@@H](O)[C@]4(CC[C@@](C)(C5CC[C@](O)(CC)[C@H](C)O5)O4)O3)[C@H](C)C[C@@H]2C)O1 (some centres undefined) [Salinomycin (Procoxacin)]	-5.47%	-10.3%	-1.1%
